# In PubChem BioAssay (NCATS):
# Results filed as inconclusive are left out. Entries that show only a call come without a potency. Unmarked numbers belong to inactive results. Activity calls are given as the source filed them. Unless noted, calls come from the whole dose curve.
# Columns and labels:
# [1] = qHTS for Inhibitors of the Functional Ribonucleoprotein Complex (vRNP) of Lassa (LASV) Arenavirus: LASV Primary Screen - GLuc reporter signal (AID 1347082; calls by dose curve; tested in HEK293 reporter line; note: nearly all actives have a fitted effect of over 60% in size; for activity change, negative = inhibition: series mostly up to about 57 µM)
# [2] = qHTS for Inhibitors of the Functional Ribonucleoprotein Complex (vRNP) of Lassa (LASV) Arenavirus: Viability assay - alamar blue signal for LASV Primary Screen (AID 1347083; calls by dose curve; tested in HEK293 reporter line; note: nearly all actives have a fitted effect of over 80% in size; for activity change, negative = reduced viability: series mostly up to about 57 µM)
# [3] = qHTS for Inhibitors of the Functional Ribonucleoprotein Complex (vRNP) of Lymphocytic Choriomeningitis Arenaviruses (LCMV): Viability assay - alamar blue signal for LCMV Primary Screen (AID 1347085; calls by dose curve; tested in HEK293 reporter line; note: nearly all actives have a fitted effect of over 80% in size; for activity change, negative = lower viability: series mostly up to about 57 µM)
# [4] = target: Nucleoprotein (Lymphocytic choriomeningitis virus (strain Armstrong)) (UniProt P09992); test: qHTS for Inhibitors of the Functional Ribonucleoprotein Complex (vRNP) of Lymphocytic Choriomeningitis Arenaviruses (LCMV): LCMV Primary Screen - GLuc reporter signal (AID 1347086); note: nearly all actives have a fitted effect of over 70% in size; for activity change, negative = inhibition: series mostly up to about 57 µM
# Sequence of Nucleoprotein (Lymphocytic choriomeningitis virus (strain Armstrong)) (P09992 whole entry, looked up): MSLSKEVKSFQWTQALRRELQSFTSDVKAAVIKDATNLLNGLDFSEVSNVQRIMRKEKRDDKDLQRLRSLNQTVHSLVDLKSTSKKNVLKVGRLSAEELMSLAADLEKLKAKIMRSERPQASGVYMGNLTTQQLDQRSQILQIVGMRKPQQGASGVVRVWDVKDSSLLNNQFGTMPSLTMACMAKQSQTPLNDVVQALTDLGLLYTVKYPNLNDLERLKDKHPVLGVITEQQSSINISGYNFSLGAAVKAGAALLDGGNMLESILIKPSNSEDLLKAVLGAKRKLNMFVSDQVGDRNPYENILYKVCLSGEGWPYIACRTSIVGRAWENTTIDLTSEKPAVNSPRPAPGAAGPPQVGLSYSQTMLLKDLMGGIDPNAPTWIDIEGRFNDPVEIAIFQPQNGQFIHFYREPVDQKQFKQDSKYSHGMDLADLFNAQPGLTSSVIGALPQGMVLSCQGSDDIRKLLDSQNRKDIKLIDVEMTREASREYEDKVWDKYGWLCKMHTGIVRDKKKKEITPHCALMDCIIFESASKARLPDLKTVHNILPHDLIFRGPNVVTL
# Potency is the fitted concentration of half-maximal effect.
Structure (SMILES),Potency [1],Potency [2],Potency [3],Potency [4],"activity change, negative = inhibition [1]","activity change, negative = reduced viability [2]","activity change, negative = lower viability [3]","activity change, negative = inhibition [4]"
CC1=C[C@H](O)CC(C)(C)[C@H]1/C=C/C(C)=C/C=C/C(C)=C/C=C/C=C(C)/C=C/C=C(C)/C=C/C1=C(C)C[C@@H](O)CC1(C)C,inactive,inactive,inactive,inactive,–,–,–,–
C[C@]12CCC(=O)C=C1[C@@H]1CC1[C@H]1[C@H]3[C@@H]4C[C@H]4[C@@]4(CCC(=O)O4)[C@@]3(C)CC[C@H]12 (stereo not given in full),inactive,inactive,inactive,inactive,–,–,–,–
CC(=O)OC[C@@]12C(=O)[C@@H](O)[C@@H](C)[C@]3(C[C@@H](c4ccoc4)O[C@@H]3OC(C)=O)[C@H]1CCC[C@]21CO1,inactive,inactive,inactive,inactive,–,–,–,–
C=CC(C)(CCC=C(C)C)OC(=O)c1ccccc1 (stereo not given),inactive,inactive,inactive,inactive,–,–,–,–
CCC/C=C/CO,inactive,inactive,inactive,inactive,–,–,–,–
COC(/C=C(\C)CCC=C(C)C)OC,inactive,inactive,inactive,inactive,–,–,–,–
COc1ccc(C2CC(=O)c3c(O)cc(O)cc3O2)c(CC=C(C)C)c1OC (stereo not given),inactive,inactive,inactive,inactive,–,–,–,–
COc1cccc(OC)c1,inactive,inactive,inactive,inactive,–,–,–,–
CC(C)CC[C@@H](O)[C@](C)(O)C1CC[C@@]2(O)C3=CC(=O)[C@@H]4C[C@@H](O)[C@@H](O)C[C@]4(C)C3CC[C@]12C (stereo not given in full),inactive,inactive,inactive,inactive,–,–,–,–
CC/C=C\C/C=C\C/C=C\C/C=C\C=C\C(O)CCCC(=O)O (stereo not given),–,–,–,–,1.12% [at 0.757 µM],9.64% [at 0.757 µM],6.07% [at 0.757 µM],1.64% [at 0.757 µM]
C[C@H](Cn1cnc2c(N)ncnc21)OCP(=O)(O)O,inactive,inactive,inactive,inactive,–,–,–,–
CC1=CC[C@@]23C[C@@H]1C(C)(C)[C@@H]2CC[C@H]3C,inactive,inactive,inactive,inactive,–,–,–,–
CC(C)CC(=O)O,inactive,inactive,inactive,inactive,–,–,–,–
COc1cc(OC)c2ccc(=O)oc2c1,inactive,inactive,inactive,inactive,–,–,–,–
COc1cc(O)c2c(=O)c3c(OC)c(O)ccc3oc2c1,inactive,inactive,inactive,inactive,–,–,–,–
COC(=O)c1cc(=O)cc(C(=O)OC)o1,inactive,inactive,inactive,inactive,–,–,–,–
C/C=C(/C)C(=O)O[C@@H]1[C@H](OC(=O)C=C(C)C)c2c(ccc3ccc(=O)oc23)OC1(C)C,inactive,inactive,inactive,inactive,–,–,–,–
O=C1c2c(O)cc(O)cc2O[C@@]12c1c(cc(O)c3c1O[C@H](c1ccc(O)cc1)[C@@H](O)C3)O[C@@H]2c1ccc(O)cc1,inactive,inactive,inactive,inactive,–,–,–,–
CC(=O)O[C@H]1C[C@@H]2CC[C@@]1(C)C2(C)C,inactive,inactive,inactive,inactive,–,–,–,–
COc1c(C)c2c(c(O)c1CC=C(C)CCC(=O)OCCN1CCOCC1)C(=O)OC2,6110 nM (active),6850 nM (active),12200 nM (active),6110 nM (active),–,–,–,–

Structure (SMILES),Potency [1],Potency [2],Potency [3],Potency [4],"activity change, negative = inhibition [1]","activity change, negative = reduced viability [2]","activity change, negative = lower viability [3]","activity change, negative = inhibition [4]"
CCc1cnn2c(NCc3ccc[n+]([O-])c3)cc(N3CCCC[C@@H]3CCO)nc12,109 nM (active),38.5 nM (active),38.5 nM (active),48.5 nM (active),–,–,–,–
CC=C(C)C(=O)OC1CCN2CC=C(COC(=O)C(O)(C(C)OC)C(C)(C)O)C12 (stereo not given),inactive,inactive,inactive,inactive,–,–,–,–
COC1[C@@H](O[C@@H]2O[C@H](C)[C@@H](O[C@H]3C[C@@](C)(O)[C@H](OC(=O)CC(C)C)[C@H](C)O3)[C@H](N(C)C)[C@H]2O)[C@@H](CC=O)C[C@@H](C)[C@@H](O)/C=C/C=C/C[C@@H](C)OC(=O)C[C@H]1OC(C)=O (stereo not given in full),inactive,inactive,inactive,inactive,–,–,–,–
CCN1CC2(COC(=O)c3ccccc3N)CCC(OC)C34C5CC6C(OC)CC(O)(C5C6OC)C(O)(C(OC)C23)C14 (stereo not given),inactive,inactive,inactive,inactive,–,–,–,–
CC(C)=CCC1=C(O)[C@](O)(CC=C(C)C)C(=O)C(C(=O)CC(C)C)=C1O,inactive,inactive,inactive,inactive,–,–,–,–
CC1(C)C[C@H]2C3=CCC4[C@@]5(C)CC[C@H](O)[C@](C)(CO)C5CC[C@@]4(C)[C@]3(C)C[C@@H](O)[C@@]2(CO)[C@@H](O)[C@@H]1O (stereo not given in full),inactive,inactive,inactive,inactive,–,–,–,–
CN1C2CCC1CC(OC(=O)c1cccc(O)c1)C2 (stereo not given),inactive,inactive,inactive,inactive,–,–,–,–
CCCCC[C@H](O)/C=C/C=C\C/C=C\C=C\[C@@H](O)CCCC(=O)O,–,–,–,–,2.34% [at 0.757 µM],18.4% [at 0.757 µM],2.14% [at 0.757 µM],18.8% [at 0.757 µM]
CC(C)(O)[C@H](O)Cc1cc2ccc(=O)oc2cc1O[C@@H]1O[C@H](CO)[C@@H](O)[C@H](O)[C@H]1O,inactive,inactive,inactive,inactive,–,–,–,–
C/C=C1/C[C@@H](C)[C@@](C)(O)C(=O)OCC2=CCN3CC[C@@H](OC1=O)[C@@H]23,inactive,inactive,inactive,inactive,–,–,–,–
CC1=CC23C(=O)C(C=C(CO)[C@@H](O)[C@]2(O)[C@H]1O)[C@H]1[C@@H](C[C@H]3C)C1(C)C (stereo not given in full),inactive,inactive,inactive,inactive,–,–,–,–
CC1(C)[C@H](O[C@H]2O[C@H](C(=O)O)[C@@H](O)[C@H](O)[C@H]2O[C@@H]2O[C@H](C(=O)O)[C@@H](O)[C@H](O)[C@H]2O)CC[C@@]2(C)[C@H]1CC[C@]1(C)[C@H]2C(=O)C=C2[C@H]3C[C@@](C)(C(=O)O)CC[C@]3(C)CC[C@]21C,inactive,inactive,inactive,inactive,–,–,–,–
Cc1c(O)c2c(c(C(=O)/C=C/c3ccccc3)c1O)OC(C)(C)C=C2,inactive,inactive,inactive,inactive,–,–,–,–
COC(=O)C1=CO[C@@H](O)[C@@H]2C(CO)=CC[C@@H]12,inactive,inactive,inactive,inactive,–,–,–,–
OC[C@H]1O[C@@H](OC[C@H]2O[C@@H](O)[C@H](O)[C@@H](O)[C@@H]2O)[C@H](O)[C@@H](O)[C@@H]1O,inactive,inactive,inactive,inactive,–,–,–,–
O=C1c2c(O)cc(O)cc2O[C@H](c2cc(O)c(O)c(O)c2)[C@H]1O,inactive,inactive,inactive,inactive,–,–,–,–
O=C(Nc1ccc(Br)cc1)C(c1ccccc1)c1ccccc1,inactive,inactive,inactive,inactive,–,–,–,–
COc1c2ccoc2c(OC[C@@H](OC(C)=O)C(C)(C)O)c2oc(=O)ccc12,inactive,inactive,inactive,inactive,–,–,–,–
COc1cc(C2OCC3C(c4ccc(OC5OC(CO)C(O)C(O)C5O)c(OC)c4)OCC23)ccc1O (stereo not given),inactive,inactive,inactive,inactive,–,–,–,–
CCCCCCCCOS(=O)(=O)O,inactive,inactive,inactive,inactive,–,–,–,–

Structure (SMILES),Potency [1],Potency [2],Potency [3],Potency [4],"activity change, negative = inhibition [1]","activity change, negative = reduced viability [2]","activity change, negative = lower viability [3]","activity change, negative = inhibition [4]"
CC[C@H](C)/C=C(C)/C=C/C(=O)Cc1cc(O)c(C)c(O)c1C=O,inactive,inactive,inactive,inactive,–,–,–,–
COC(=O)/C=C/c1ccccc1,inactive,inactive,inactive,inactive,–,–,–,–
CO[C@H]1/C=C\O[C@@]2(C)Oc3c(C)c(O)c4c(O)c(c5c(nc6cc(C)ccn65)c4c3C2=O)NC(=O)C(C)=CC=C[C@H](C)[C@H](O)[C@@H](C)[C@@H](O)[C@@H](C)[C@H](OC(C)=O)[C@H]1C,inactive,inactive,inactive,inactive,–,–,–,–
COc1ccc(-c2coc3cc(O)cc(O)c3c2=O)cc1OC,inactive,inactive,inactive,inactive,–,–,–,–
CC[C@]1(O)C[C@@H]2CN(CCc3c([nH]c4ccccc34)[C@@](C(=O)OC)(c3cc4c(cc3OC)N(C=O)[C@@H]3C45CCN4CC=C[C@](CC)([C@H]45)[C@@H](OC(C)=O)[C@]3(O)C(=O)OC)C2)C1 (stereo not given in full),inactive,inactive,inactive,inactive,–,–,–,–
Cn1c(=O)c(-c2ccccc2)c(O)c2ccccc21,inactive,inactive,inactive,inactive,–,–,–,–
COc1ccc(C[C@@H](C)[C@@H](C)Cc2ccc(OC)c(OC)c2)cc1OC,21700 nM (active),6110 nM (active),12200 nM (active),24300 nM (active),–,–,–,–
C[C@@H]1C[C@@H]2OC(=O)[C@]3(C)[C@H]2[C@@H](OC3(C)O)[C@]2(C)C(=O)C=C[C@H]12 (stereo not given in full),inactive,inactive,inactive,inactive,–,–,–,–
Nc1[nH]c(=O)nc2c1ncn2C1OC(CO)C(O)C1O (stereo not given),inactive,inactive,inactive,inactive,–,–,–,–
Cc1coc2c1C(=O)C(=O)c1c-2ccc2c(C)cccc12,inactive,inactive,inactive,inactive,–,–,–,–
COc1ccc2[nH]cc(CCO)c2c1,inactive,inactive,inactive,inactive,–,–,–,–
CNC(=O)c1cccc(-c2ccc3c(N4CCOC[C@H]4C)nc(N4CCOC[C@H]4C)nc3n2)c1,137 nM (active),137 nM (active),153 nM (active),137 nM (active),–,–,–,–
C#CCCC/C(=C\C(=O)N(C)[C@H](C(=O)N(C)[C@H](C(=O)N(C)[C@H](C(=O)N(C)[C@H](C(N)=O)C(C)C)C(C)C)C(C)C)C(C)C)OC,inactive,inactive,inactive,inactive,–,–,–,–
CC1(C)CCC[C@@]2(C)[C@@H]1CC[C@@]1(C)OC(=O)C[C@H]21,inactive,inactive,inactive,inactive,–,–,–,–
CCCCCCCCCCCCCC[C@@H](O)[C@@H](O)[C@@H](N)CO,inactive,inactive,inactive,inactive,–,–,–,–
O=C(NCO)c1cccnc1,inactive,inactive,inactive,inactive,–,–,–,–
CC1(C)C(N(O)C(=O)Nc2ccc(Cl)cc2)N(c2ccc(Cl)cc2)C(=O)N1CC(=O)NN=CC=Cc1ccc([N+](=O)[O-])o1 (stereo not given),inactive,inactive,inactive,inactive,–,–,–,–
CCCCCCCCCCCC(=O)OCC,inactive,inactive,inactive,inactive,–,–,–,–
COc1cc2nc3occc3c(OC)c2cc1OC,inactive,inactive,inactive,inactive,–,–,–,–
CS[C@H]1SC[C@@H]2C(=O)N(C)[C@H](C(C)C)C(=O)OC[C@H](NC(=O)c3cnc4ccccc4n3)C(=O)N[C@H](C)C(=O)N(C)[C@@H]1C(=O)N(C)[C@H](C(C)C)C(=O)OC[C@H](NC(=O)c1cnc3ccccc3n1)C(=O)N[C@H](C)C(=O)N2C,61.1 nM (active),10.9 nM (active),6.1 nM (active),17.2 nM (active),–,–,–,–
